Several values for one entry are separate records, joined by “and”; a condition that tells them apart may be missing. Equal values may be shown once. Results filed as inconclusive are left out. Activity calls are given as the source filed them. Unless noted, the call rests on the fitted dose curve; in most records, active means well fitted curve in the direction sought with a large enough effect in the repeat runs; inconclusive means weak or mixed curves; inactive means no such curve, though single readings can be large; an effect the other way counts as inactive or inconclusive.
What was measured:
[1] = qHTS assay to identify small molecule agonists of the constitutive androstane receptor (CAR) signaling pathway - cell viability counter screen (AID 1224836); further: nearly all actives have a fitted effect of over 45% in size
Outline: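 Viability read-out: CellTiter-Fluor fluorescence after 23 h compound exposure at 37 C/5% CO2 in double-stable HepG2-CYP2B6-hCAR cells, with PK11195 present at 0.75 uM final; compounds tested in 15-point titration.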

[2] = qHTS assay to identify small molecule antagonists of the constitutive androstane receptor (CAR) signaling pathway - cell viability counter screen (AID 1224837); further: nearly all actives have a fitted effect of over 45% in size
Outline: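 Using CellTiter-Fluor, viability is scored in HepG2 cells stably carrying hCAR and a 2.2kb CYP2B6 reporter after 23 hr compound exposure across 15 concentrations, with CITCO present at 50 nM.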

[3] = target: Nuclear receptor subfamily 1 group I member 3 (Homo sapiens) (UniProt Q14994); experiment: qHTS assay to identify small molecule antagonists of the constitutive androstane receptor (CAR) signaling pathway (AID 1224838);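 further: HepG2 cells stably expressing hCAR with CYP2B6 luciferase reporter stimulated by CITCO; nearly all actives have a fitted effect of over 40% in size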
Nuclear receptor subfamily 1 group I member 3 (Homo sapiens), sequence (Q14994 whole entry, looked up): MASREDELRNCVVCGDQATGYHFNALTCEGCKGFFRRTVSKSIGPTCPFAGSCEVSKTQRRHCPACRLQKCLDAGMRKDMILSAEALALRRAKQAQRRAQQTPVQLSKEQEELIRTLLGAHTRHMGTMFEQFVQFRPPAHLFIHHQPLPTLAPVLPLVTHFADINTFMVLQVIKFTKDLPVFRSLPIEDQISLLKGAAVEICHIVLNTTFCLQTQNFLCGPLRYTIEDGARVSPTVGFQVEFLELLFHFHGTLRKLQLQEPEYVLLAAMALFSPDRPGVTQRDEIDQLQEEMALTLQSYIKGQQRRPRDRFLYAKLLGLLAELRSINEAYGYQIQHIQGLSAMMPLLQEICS
Outline: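 Reporter luminescence was quantified after 24 h exposure of hCAR/CYP2B6-2.2kb double-stable HepG2 cells to compounds at 15 concentrations in the presence of 50 nM CITCO final.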

[4] = target: Nuclear receptor subfamily 1 group I member 3 (Homo sapiens) (UniProt Q14994); experiment: qHTS assay to identify small molecule agonists of the constitutive androstane receptor (CAR) signaling pathway (AID 1224839);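 further: HepG2 cells stably carrying human CAR and a CYP2B6 luciferase reporter; nearly all actives have a fitted effect of over 15% in size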
Outline: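 Luminescence read-out (ONE-Glo, 30 min, room temperature) from double-stable HepG2-CYP2B6-hCAR cells exposed 24 h to 15-point compound series in presence of 0.75 uM PK11195 final.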

[5] = qHTS assay to identify small molecule antagonists of the estrogen related receptor signaling pathway with the pleiotropic PPARgamma coactivator (PGC) from Tox21 10K library - cell viability counter screen (AID 1224840; active means well fitted cell-killing curve with a large enough effect in the repeat runs, not every such curve was filed as active; further: nearly all actives have a fitted effect of over 40% in size)
Outline: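 Here the PGC/ERR cells serve as a cytotoxicity control: they are exposed to compounds for 17.5 hours at 37 C, and live-cell signal is quantified using CellTiter-Fluor fluorescence.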

[6] = qHTS assay to identify small molecule antagonists of the estrogen related receptor signaling pathway with the pleiotropic PPARgamma coactivator (PGC) from Tox21 10K library (AID 1224841; call rule not given here; further: actives are mostly falling curves and most rising ones were filed inactive; nearly all actives have a fitted effect of over 50% in size)
Outline: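 Each well held 2,000 PGC/ERR cells, pre-incubated six hours (37 C, 5% CO2). Test substances in DMSO were added by pin tool and left for 18 h at 37 C before luciferase detection by One-Glo.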

[7] = qHTS assay to identify small molecule agonists of the estrogen related receptor signaling pathway with the pleiotropic PPARgamma coactivator (PGC) from Tox21 10K library (AID 1224842); further: nearly all actives have a fitted effect of over 15% in size
Outline: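 PGC/ERR reporter cell line, 2,000 cells per well, incubated 6 h at 37 C before 23 nL compound in DMSO was added. After 18 h at 37 C, One-Glo luminescence read following 30 min at room temperature.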

[8] = target: Thyrotropin receptor (Homo sapiens) (UniProt P16473); experiment: qHTS assay to identify small molecule agonists of the thyroid stimulating hormone receptor (TSHR) signaling pathway (AID 1224843; calls by dose curve; further: nearly all actives have a fitted effect of over 45% in size)
Thyrotropin receptor (Homo sapiens), sequence (P16473 whole entry, looked up): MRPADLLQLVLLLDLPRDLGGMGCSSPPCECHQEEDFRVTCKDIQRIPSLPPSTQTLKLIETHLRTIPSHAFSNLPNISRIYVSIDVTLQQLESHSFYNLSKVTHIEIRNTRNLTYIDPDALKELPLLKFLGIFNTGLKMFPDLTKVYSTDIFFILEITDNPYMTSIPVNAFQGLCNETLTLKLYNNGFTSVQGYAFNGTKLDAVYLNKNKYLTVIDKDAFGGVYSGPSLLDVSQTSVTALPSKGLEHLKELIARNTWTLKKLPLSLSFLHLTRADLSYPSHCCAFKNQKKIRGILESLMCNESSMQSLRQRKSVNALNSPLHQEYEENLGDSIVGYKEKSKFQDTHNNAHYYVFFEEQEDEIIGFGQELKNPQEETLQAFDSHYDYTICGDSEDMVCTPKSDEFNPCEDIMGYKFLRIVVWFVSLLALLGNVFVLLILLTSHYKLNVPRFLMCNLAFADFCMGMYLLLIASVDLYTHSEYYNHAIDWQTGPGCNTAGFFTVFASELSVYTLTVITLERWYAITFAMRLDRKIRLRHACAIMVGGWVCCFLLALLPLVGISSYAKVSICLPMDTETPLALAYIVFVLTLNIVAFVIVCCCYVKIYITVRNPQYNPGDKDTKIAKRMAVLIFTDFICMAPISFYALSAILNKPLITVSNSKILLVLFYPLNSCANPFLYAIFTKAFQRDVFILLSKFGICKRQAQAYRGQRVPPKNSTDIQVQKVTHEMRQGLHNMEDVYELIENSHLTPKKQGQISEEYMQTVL
Outline: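 Steps: seed 800 TSHR-HEK293 cells per well; add test compound and hold 30 min at ambient temperature; dispense cAMP-d2 then anti-cAMP cryptate; incubate 1 h at ambient; measure fluorescence intensity.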

[9] = qHTS assay to identify small molecule agonists of the hypoxia (HIF-1) signaling pathway - cell viability counter screen (AID 1224844; calls by dose curve; further: nearly all actives have a fitted effect of over 50% in size)
Outline: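 Multiplexed with the HRE beta-lactamase assay, this viability read used CellTiter-Glo luminescence (30 min, RT) on HRE-bla ME-180 cells treated 17 hrs with compounds in 0.5% dialyzed FBS medium.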

[10] = qHTS assay to identify small molecule agonists of H2AX (AID 1224845; active means well fitted activation curve with a large enough effect in the signal ratio in the repeat runs, not every such curve was filed as active; the % refers to the signal ratio)
Outline: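 Wild-type CHO-K1 cells, plated overnight, exposed 3hr at 37C to 15 concentrations (0.76% DMSO final). Lysed, then HTRF anti-pH2AX (S139) cryptate and anti-H2AX-d2 antibodies, 24 hr room temperature; 665/620 nm emission read.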

[11] = qHTS assay to identify small molecule agonists of the hypoxia (HIF-1) signaling pathway (AID 1224846; active means well fitted activation curve with a large enough effect in the signal ratio in the repeat runs, not every such curve was filed as active; the % refers to the signal ratio)
Outline: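 Hypoxia-pathway activation was scored as increased beta-lactamase from an HRE-controlled reporter in ME-180 cells; plated at 2,000 cells per well with 0.5% dialyzed FBS, they were exposed 17 hrs to compounds and then given CCF4-AM.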

[12] = qHTS assay to identify small molecule agonists of H2AX - cell viability counter screen (AID 1224847; calls by dose curve; further: top concentration of the series differs between compounds; nearly all actives have a fitted effect of over 30% in size)
Outline: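 CHO-K1 wt, 1000 cells/well, o/n 37C; cpds 15 conc, 3 h 37C, 0.76% DMSO; CellTiter-Glo, 30 min RT, luminescence.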

[13] = qHTS assay to identify small molecule agonists of the estrogen related receptor (ERR) signaling pathway from Tox21 library (AID 1224849; calls by dose curve; further: nearly all actives have a fitted effect of over 15% in size); details: ERR reporter cell line, ONE-Glo luciferase, 18 h
Outline: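 Six hours post-seeding at 37 C/5% CO2, ERR cells receive DMSO-solubilised compounds; after 18 h at 37 C, ONE-Glo reagent is applied and luminescence recorded.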

[14] = qHTS RealTime-Glo MT Cell Viability Assay in HepG2 cells - 24 hour (AID 1224867); further: nearly all actives have a fitted effect of over 50% in size
Outline: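 Real-time, nonlytic viability: 600 HepG2 cells/well mixed with NanoLuc enzyme plus prosubstrate; 5 h settle, compound (DMSO) added by pintool; luminescence monitored over 40 h at 37 C.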

[15] = qHTS RealTime-Glo MT Cell Viability Assay in HEK293 cells - 32 hour (AID 1224868); further: top concentration of the series differs between compounds; nearly all actives have a fitted effect of over 50% in size
Outline: (§1)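 Cells + reagent dispensed (600 cells/well, HEK293) → 5 h at 37 C/5% CO2 → 23 nL compound in DMSO pinned → 40 h at 37 C → luminescence read at 0, 8, 16, 24, 32, 40 h.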

[16] = A CellTox Green Cytotoxicity Assay to monitor cytotoxicity in HEK293 cells - 0 hour (AID 1224869); further: nearly all actives have a fitted effect of over 50% in size
Outline: (§2)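 Seeding of HEK293 cells together with cytotoxicity dye preceded a 5 h incubation at 37 C/5% CO2. Test compounds in DMSO were then added and fluorescence monitored across 40 h.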

[17] = A CellTox Green Cytotoxicity Assay to monitor cytotoxicity in HEK293 cells - 40 hour (AID 1224871); further: nearly all actives have a fitted effect of over 45% in size
Outline: as §2

[18] = qHTS RealTime-Glo MT Cell Viability Assay in HEK293 cells - 16 hour (AID 1224872)
Outline: as §1

[19] = qHTS assay to identify small molecule antagonists of the estrogen related receptor (ERR) signaling pathway from Tox21 library (AID 1224848); further: nearly all actives have a fitted effect of over 50% in size
Outline: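 Luminescent reporter read-out (ONE-Glo) from NTP's ERR cell line after 18 h treatment at 37 C with DMSO-dissolved Tox21 compounds; cells pre-plated 6 h beforehand at 2,000 per well.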

[20] = qHTS RealTime-Glo MT Cell Viability Assay in HepG2 cells - 40 hour (AID 1224870); further: nearly all actives have a fitted effect of over 50% in size
Outline: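 HepG2 cells (600/well) mixed with RealTime-Glo MT reagent, settled 5 h at 37 C/5% CO2 before compound addition. Nonlytic NanoLuc luminescence from viable-cell prosubstrate reduction read repeatedly during 40 h treatment at 37 C.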
On the % scale 0 is the no-effect control and ±100 the full control effect.

CO[Si](OC)(OC)c1ccccc1
inactive: Potency [1] | Potency [2] | Potency [3] | Potency [4] | Potency [5] | Potency [6] | Potency [7] | Potency [8] | Potency [9] | Potency [10] | Potency [11] | Potency [12] | activity change, positive = activation ([13]; at 92.4 µM (top of the series)) 18% | Potency [14] | Potency [15] | Potency [16] | Potency [17] | Potency [18]

CCCCC/C=C/CC1CC(=O)OC1=O (stereo unspecified)
inactive: Potency [1] | Potency [2] | Potency [3] | Potency [4] | Potency [5] | Potency [6] | Potency [7] | Potency [8] | Potency [9] | Potency [10] | Potency [11] | Potency [12] | Potency [19] | activity change, positive = activation ([13]; at 92.4 µM (top of the series)) 5.46% | Potency [14] | Potency [15] | Potency [16] | Potency [20] | Potency [17] | Potency [18]

COc1cc(C(=S)N2CCOCC2)ccc1O
inactive: Potency [1] | Potency [2] | Potency [3] | Potency [4] | Potency [5] | Potency [6] | Potency [7] | Potency [8] | Potency [9] | Potency [10] | Potency [11] | Potency [12] | Potency [19] | activity change, positive = activation ([13]; at 42.5 µM (top of the series)) -0.619% | Potency [14] | Potency [15] | Potency [20] | Potency [17]

N[C@@H]1CONC1=O
inactive: Potency [1] | Potency [2] | Potency [3] | Potency [4] | Potency [5] | Potency [6] | Potency [7] | Potency [8] | Potency [9] | Potency [10] | Potency [12] | activity change, positive = activation ([13]; at 42.5 µM (top of the series)) 7.16% | Potency [14] | Potency [15] | Potency [16] | Potency [20] | Potency [17]

Cc1cccc(O)c1C
inactive: Potency [1] | Potency [2] | Potency [3] | Potency [4] | Potency [5] | Potency [6] | Potency [7] | Potency [8] | Potency [9] | Potency [10] | Potency [11] | Potency [12] | Potency [19] | activity change, positive = activation ([13]; at 92.4 µM (top of the series)) 0.54% and 10.2% | Potency [14] | Potency [15] | Potency [20] | Potency [17] | Potency [18]

O=C(O)Cn1cnnn1
inactive: Potency [1] | Potency [2] | Potency [3] | Potency [4] | Potency [5] | Potency [6] | Potency [7] | Potency [8] | Potency [9] | Potency [10] | Potency [11] | Potency [12] | Potency [19] | activity change, positive = activation ([13]; at 42.5 µM (top of the series)) 4% | Potency [14] | Potency [15] | Potency [16] | Potency [20] | Potency [17] | Potency [18]

CC(C)CCOCc1ccccc1
inactive: Potency [1] | Potency [2] | Potency [3] | Potency [4] | Potency [5] | Potency [6] | Potency [7] | Potency [8] | Potency [9] | Potency [10] | Potency [11] | Potency [12] | activity change, positive = activation ([13]; at 92.4 µM (top of the series)) 4.72% | Potency [14] | Potency [15] | Potency [20] | Potency [17] | Potency [18]

CCC(C)(Oc1ccc(C2(c3ccc(OC(C)(CC)C(=O)O)cc3)CCCCC2)cc1)C(=O)O (stereo unspecified)
inactive: Potency [1] | Potency [2] | Potency [3] | Potency [4] | Potency [5] | Potency [6] | Potency [7] | Potency [8] | Potency [9] | Potency [10] | Potency [11] | Potency [12] | Potency [19] | activity change, positive = activation ([13]; at 42.5 µM (top of the series)) 9.22% | Potency [14] | Potency [15] | Potency [16] | Potency [20] | Potency [17] | Potency [18]

CCC(CO)(CO)COCC(CC)(CO)CO
inactive: Potency [1] | Potency [2] | Potency [3] | Potency [4] | Potency [5] | Potency [6] | Potency [7] | Potency [8] | Potency [9] | Potency [10] | Potency [11] | Potency [12] | activity change, positive = activation ([13]; at 92.4 µM (top of the series)) 6.39% | Potency [14] | Potency [15] | Potency [16] | Potency [20] | Potency [17]

CC(=O)CC(=O)Nc1ccc2[nH]c(=O)[nH]c2c1
inactive: Potency [1] | Potency [2] | Potency [3] | Potency [4] | Potency [5] | Potency [6] | Potency [7] | Potency [8] | Potency [9] | Potency [10] | Potency [11] | Potency [12] | Potency [19] | activity change, positive = activation ([13]; at 92.4 µM (top of the series)) 4.73% | Potency [14] | Potency [15] | Potency [16] | Potency [20] | Potency [17] | Potency [18]

CC(C)(C)NCC(O)COc1ccccc1OCC1CCCO1 (stereo unspecified)
inactive: Potency [1] | Potency [2] | Potency [3] | Potency [4] | Potency [5] | Potency [6] | Potency [7] | Potency [8] | Potency [9] | Potency [10] | Potency [11] | Potency [12] | activity change, positive = activation ([13]; at 42.5 µM (top of the series)) 4.72% | Potency [14] | Potency [15] | Potency [16] | Potency [20] | Potency [17]

From PubChem BioAssay (Tox21)
